Bioassay records as filed in PubChem BioAssay.
PINK1 expr mod: changes PINK1 expression. PINK1 immunofluorescence, high-content cytometry, 24 h. Potency, µM (top dose mostly 76.6 µM), for the others: at the top dose activation (PINK1 increase), usual class: activators. 0.2% of 410,000 active; active means well fitted activation curve with a large enough effect; inconclusive means small, poorly fitted or top-dose-only effect; cell line not stated here; further: potency means the concentration at half of the fitted maximal effect; % of control where 0% means no effect; nearly all actives have a fitted effect of over 65% in size
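A stable cell line was treated with compounds at 5 concentrations for 24 hours, with CCCP as control. PINK1 levels and mitochondrial localization were measured by immunofluorescence with mitochondrial, cell and nuclear markers after fixation, read by laser-scanning cytometry.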
IL1B secr inh: inflammasome signaling inhibition, IL-1 beta readout; THP-1 LPS/ATP IL-1B secretion, AlphaLISA, 16 h; active compounds read low; activity change, % at 57.5 µM; 4.7% of 360,000 active; AID 743279; in the data active means activity change below about -50%; inconclusive means mostly about -30% to -49%; further: on the % scale 0 is the no-effect control and ±100 the full control effect
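THP-1 cells pretreated 1 hr with compounds (up to 57.5 uM final), then stimulated with LPS (250 ng/mL final) plus ATP (1.25 mM final); secreted IL-1B measured by AlphaLISA after 16 hr, decreased signal indicating inhibition.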
SW480 rereplic: induces DNA re-replication in SW480 colon adenocarcinoma cells | SW480 DNA re-replication, Hoechst DNA content imaging, 48 h | Potency, µM (titrated, usually from 46.1 µM), inactives show top-dose re-replication activation, actives largely listed as activators | 1.8% of 340,000 active; further: potency means the concentration at half of the fitted maximal effect; % of control where 0% means no effect; nearly all actives have a fitted effect of over 55% in size
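Image-based DNA-content assay: after two days of treatment, nuclei were labelled with the DNA dye Hoechst and imaged, and hits were compounds raising the count of nuclei showing high fluorescence intensity.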
MCF10A rereplic: DNA re-replication induction in MCF 10a cells; 2.9% of 350,000 active; Potency, µM (highest dose often 46.1 µM), inactives show at the top dose activity, positive = re-replication, most hits filed as activators; MCF 10A DNA re-replication, Hoechst nuclear intensity, 48 h; further: potency means the concentration at half of the fitted maximal effect; % of control where 0% means no effect; nearly all actives have a fitted effect of over 50% in size
ATXN viability: viability counter-screen for ATXN expression inhibitors; S2 cells (HEK-293 line with an ATXN2-luciferase reporter) viability, CellTiter-Fluor protease fluorescence, 24 h; Potency, µM (titrated, usually from 56.7 µM), most hits filed as cytotoxic; 0.49% of 400,000 active; further: potency means the concentration at half of the fitted maximal effect; nearly all actives have a fitted effect of over 40% in size
ATXN2 expr inh: reduces ATXN2 reporter expression in HEK-293 cells | HEK-293 ATXN2-luciferase reporter, luminescence, 24 h | Potency, µM (titrated, usually from 57 µM), for the others: at the highest dose activity change, negative = inhibition, usual class: inhibitors | 0.72% of 360,000 active | AID 1745845; further: potency means the concentration at half of the fitted maximal effect; on the % scale 0 is the no-effect control and ±100 the full control effect; nearly all actives have a fitted effect of over 55% in size
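qHTS (up to 57 uM final) was run with 24 h compound exposure of reporter cells at 37 °C. Each well was multiplexed: SteadyGlo luminescence measured ATXN2-luciferase expression after a fluorogenic Gly-Phe-AFC viability readout (25 uM final).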
* hit, by the source's call; i = inactive; ? = inconclusive; nt = no result shown; [ ] = dose if it differs, or a comment. Only some compounds are listed: those with a hit (about 7.1% of all), similar ones and a draw of the others. Unless noted, the call rests on the fitted dose curve; in most records, active means well fitted curve in the direction sought with a large enough effect; inconclusive means small, poorly fitted or top-dose-only effect, or another doubt; inactive means no such curve, though single readings can be large; an effect the other way counts as inactive or inconclusive.

SMILES	PINK1 expr mod	IL1B secr inh	SW480 rereplic	MCF10A rereplic	ATXN viability	ATXN2 expr inh
Cn1c(SCC2CCCO2)nnc1C1CCN(Cc2ccccc2O)CC1 (centres undefined)	-1%	nt	nt	nt	i	nt
CCCC(=O)Nc1nc(-c2ccc(Cl)s2)cs1	8%	0	28%	?	i	8%
Cc1ccc(CNC(=O)CN2C(=O)C3(SCC(=O)N3c3cc(C)cc(C)c3)c3ccccc32)cc1 (centres undefined)	3%	nt	nt	nt	nt	nt
Cn1c(=O)c2c(nc(NCCNC(=O)c3ccco3)n2Cc2ccccc2)n(C)c1=O	0%	0	0%	26µM*	i	20%
COC1(OC)N=C(N)C2(C#N)C(c3ccc(F)cc3)C12C#N (centres undefined)	-1%	9	0%	-6%	i	1%
O=C(CCN1CCc2ccccc2C(c2ccccc2)C1)c1ccc2c(c1)OCCO2 (centres undefined)	-2%	-20	?	5.2µM*	i	?
CCOCCCNC(=O)/C=C1\Sc2ccccc2N(Cc2ccccc2F)C1=O	2%	?	?	7.3µM*	i	nt
CCN1CCN(c2ccc(S(=O)(=O)N3CCCCC3)cc2NC(=O)/C=C/c2ccc([N+](=O)[O-])cc2)CC1	1%	-99*	-1%	?	?	32µM*
CCC(C(=O)NC(C)(C)C)N(Cc1ccccc1Cl)C(=O)c1snc(C(N)=O)c1N (centres undefined)	0%	27	-15%	19%	i	-9%
O=C(NCc1cccs1)c1ccc(CS(=O)Cc2ccc(Cl)cc2)o1 (centres undefined)	0%	-15	nt	nt	?	nt
O=C(COC(=O)c1cc(=O)c2ccccc2o1)Nc1ccccc1F	5%	0	-9%	-18%	?	6%
COc1ccc(C(=O)N/N=C/c2ccc(OC)c(COc3c(F)c(F)cc(F)c3F)c2)cc1	5%	54	2%	?	i	-9%
O=C(Cc1cccs1)Nc1nnc(-c2ccc(F)cc2)s1	4%	49	-8%	-3%	i	nt
COCCNc1ccc(-c2nc(-c3ccncc3)no2)cc1[N+](=O)[O-]	3%	nt	nt	nt	i	11%
COc1cc(NC(=O)CCc2c(C)nc3nc(-c4cc(OC)cc(OC)c4)nn3c2C)cc(OC)c1	0%	nt	nt	nt	i	-8%
Cc1ccc(NC(=O)C(c2ccccc2)c2ccccc2)c(O)c1	24%	-56*	-32%	5%	i	-6%
CCc1ccc(NC(=O)c2nc(SCc3ccccc3F)ncc2Cl)cc1	0%	nt	nt	nt	nt	nt
CN(C)S(=O)(=O)c1ccc(-c2csc(N/N=C/c3ccc(O)cc3)n2)cc1	-3%	-103*	-80%	?	nt	?
CC(=O)NC(Cc1c(F)c(F)c(F)c(F)c1F)C(=O)NCC(N)C(=O)c1ccccc1 (centres undefined)	1%	nt	nt	nt	nt	nt
NC(N)=N/N=C/c1ccc(OS(=O)(=O)c2ccccc2)cc1	-1%	-18	5.8µM*	18µM*	?	nt
O=C(CCS(=O)(=O)c1ccc(F)cc1)Nc1nc(-c2ccncc2)cs1	2%	?	?	18µM*	nt	nt
OC[C@H]1O[C@@H](Oc2ccc(O)cc2)[C@H](O)[C@@H](O)[C@H]1O	nt	nt	nt	nt	nt	9%
Cc1ccc(C2=NC(C)(C)N=C2SCC(=O)Nc2ccc(Cl)cc2)cc1	1%	-106*	17%	?	i	-17%
CCN(CC)S(=O)(=O)c1ccc2c(c1)N(CC(=O)N1CCN(c3cccc(Cl)c3)CC1)C(=O)CO2	0%	nt	nt	nt	?	-10%
Cn1c(=O)c2c(-c3cccc(Br)c3)n(CCO)cc2n(C)c1=O	4%	nt	nt	nt	i	-2%
SMILES	PINK1 expr mod	IL1B secr inh	SW480 rereplic	MCF10A rereplic	ATXN viability	ATXN2 expr inh
CCc1nc2ccccc2c(C(=O)OCC(=O)Nc2cccc(S(=O)(=O)NC3=NCCCCC3)c2)c1C	6%	-84*	?	?	?	22µM*
CCOCCCNC(=O)C(c1ccc(Cl)cc1)N(Cc1ccc2c(c1)OCO2)C(=O)c1ccccc1O (centres undefined)	2%	nt	nt	nt	?	-7%
O=C(/C=C/c1ccco1)NC(=S)Nc1ccccc1	8%	-20	18%	25%	i	nt
Cc1ccc(NC(=O)C2CCCN(c3nnc(-n4c(C)ccc4C)s3)C2)c(C)c1 (centres undefined)	-1%	nt	nt	nt	nt	nt
CC(=O)C(=Cc1ccc(-c2ccccc2)cc1)C(=O)c1ccccc1	1%	-112*	nt	nt	nt	?
Cc1scc(C(=O)N/N=C/c2ccc(OC(C)C)cc2)c1C	1%	-70*	6%	16%	i	38%
CC(C)(C)Cc1c(-c2ccccc2)nc2ccc(Cl)cn12	?	58	nt	nt	i	2%
COc1ccc(CCC(=O)OCC(=O)NCc2ccccc2)cc1	1%	9	0%	-2%	?	-1%
CCN(CC)CC(=O)Nc1c(C)cccc1C	0%	-6	3%	?	i	6%
CCCCC1(CO)C(=O)N(c2ccccc2)N(c2ccccc2)C1=O	0%	-18	-9%	-1%	i	-5%
Cc1cc(=O)oc2cc(NC(=O)c3cccc(S(C)(=O)=O)c3)ccc12	-1%	-53*	0%	-2%	i	-35%
Cc1cc(C)c2nc(-c3ccncc3)cc(C(=O)N3CCN(Cc4ccccc4Cl)CC3)c2c1	-1%	-75*	26%	?	i	-15%
Cc1nc2sc(C(=O)N(C)c3ccccc3)c(NC(=O)c3ccccc3Cl)c2c(C)c1C	4%	nt	nt	nt	i	9%
COc1cc(OC)c(NC(=O)Nc2cccc(OCc3cc(=O)n4ccccc4n3)c2)cc1Cl	-1%	nt	nt	nt	nt	nt
Cc1cc(C)cc(NC(=O)c2ccc3c(O)c(S(=O)(=O)c4ccccc4)c(=O)[nH]c3c2)c1	0%	nt	nt	nt	i	0%
O=C(Nc1ccc(Cl)c(Cl)c1)c1cccc(S(=O)(=O)NCc2cccnc2)c1	?	-82*	-7%	?	?	?
COc1ccc2nc(SCC(=O)NC3CCCC3)c(C)cc2c1	3%	65	?	8.2µM*	i	-22%
CCC1CN(C(=O)NCc2ccc(F)cc2)c2cc(Cl)ccc2O1 (centres undefined)	2%	-62*	0%	-6%	i	10%
CC1CCC(C(C)C)C(OC(=O)Cn2c(-c3ccc(F)cc3)[n+](C)c3ccccc32)C1 (centres undefined)	?	-101*	16µM*	?	?	8.9µM*
Cc1cc(/C=N/n2c(COc3ccccc3C)nc3ccccc3c2=O)c(O)c([N+](=O)[O-])c1	6%	326	13µM*	10%	?	?
COc1ccc(S(=O)(=O)N2CCN(C(=O)c3cc(-c4ccc(C)cc4)n[nH]3)CC2)cc1	2%	-83*	?	13%	i	-28%
